Drawing on PubChem BioAssay (NCATS), this text covers Potency and viability, % of control for 29 compounds.

Results filed as inconclusive are left out. A call without a number means that no potency is given here. Active and inactive are the calls of the source. Calls come from the whole dose curve; as a rule, active = well fitted cell-killing curve with a large enough effect; inconclusive = small, poorly fitted or top-dose-only effect, or effect the other way; inactive = no such curve, though single readings can be large or run the other way.
Potency is the fitted concentration of half-maximal effect.

The assay is described as follows: Viability qHTS for spleen associated tyrosine kinase inhibitor (SYKi) drug resistant MV4-11 cells (AID 1963824). Note: nearly all actives have a fitted effect of over 35% in size. The settings on record: SYKi-resistant MV4-11 viability, CellTiter-Glo, 72 h; series mostly up to 45 µM. The essentials: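 SYK-inhibitor-resistant MV4-11 AML cells were seeded at 500 per well onto compound and cultured 72 hours (37 °C, 5% CO2). CellTiter-Glo was then added, and after 10 min at room temperature, luminescence gave viability.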
For orientation: qHTS replaces the single test concentration by a dilution series.
Consider `C/C=C/C1OC2=C(C(=O)OC2(C)O)C(O)C1O` (centres undefined), for which the Potency entry is “inactive”.
On the same count and under the same terms, then `CC(C)(Cc1nc(-c2ccc(O)cn2)no1)C(=O)NC1=C(C(=O)O)CCCC1`, with “inactive”; and `O=C1C(Cl)=C(N2CCOCC2)C(=O)N1c1ccc(Cl)c(Cl)c1`, with 5.02 µM (active).
The same measure, in the same setting: as for `CCCCCCOc1cc2c(cc1N(C)c1ncc(C(=O)O)cn1)C(C)(C)CCC2(C)C`, the figure is 6.51 µM (active); as for `C/C(=C\CO[C@@H]1O[C@H](CO[C@H]2OC[C@](O)(CO)[C@H]2O)[C@@H](O)[C@H](O)[C@H]1O)C(C)(C)O`, “inactive”; as for `C=CCc1ccc(O[C@@H]2O[C@H](CO[C@@H]3O[C@H](CO)[C@@H](O)[C@H](O)[C@H]3O)[C@@H](O)[C@H](O)[C@H]2O)c(O)c1`, “inactive”.
The same measure, in the same setting: then `C=C(C)C1CCC2(C(=O)O)CCC3(C(=O)O)C(CCC4C5(C)CCC(O)C(C)(C(=O)O)C5CCC43C)C12` (centres undefined), with “inactive”; and `C=C1C(=O)OC2C3=C(C)C(=O)CC3C(C)CC(O)C12` (centres undefined), with 6.51 µM (active).
As for `CN[C@@H]1[C@@H](O)[C@@H](O[C@@H]2[C@@H](O)[C@H](O[C@H]3O[C@@H]([C@@H](C)NC)CC[C@H]3N)[C@@H](N)C[C@H]2N)OC[C@]1(C)O`, the Potency result is “inactive”.
On the same count and under the same terms, then `CCS(=O)c1nc(-c2cccc(OCc3ccccc3)c2)cc(C(F)(F)F)n1` (centres undefined), with 5.8 µM (active); and `O=C1NC(=O)/C(=C\c2ccc3nccc(-c4ccncc4)c3c2)S1`, with 0.517 µM (active); and `COc1ccc(C(=O)CC(=O)O)c2c1C=CC(C)(C)O2`, with “inactive”.
Consider `C=C1C(=O)O[C@@H]2[C@H]1CCC(C)=C(CCC(=O)O)[C@@]2(C)O`, for which the Potency was 4.11 µM (active).
On the same count and under the same terms, as for `Cn1nnc(-c2ccc(-c3ccc(N4C[C@H](COP(=O)(O)O)OC4=O)cc3F)cn2)n1`, the entry is “inactive”.
Still for that read-out and setting: then `COc1cc(/C=C/C(=O)OC[C@H]2O[C@@H](OC3CC(C)=C(C(=O)O)C(C)(C)C3)[C@H](O)[C@@H](O)[C@@H]2O)cc(OC)c1O` (some centres undefined), with “inactive”; and `CC(C)[C@H]1CC[C@@]2(O)COC(=O)[C@H]2[C@@H]1/C=C(\CO)C(=O)O`, with “inactive”.
On the same count and under the same terms, as for `CC(C)C1CCC(C(=O)N[C@@H](Cc2ccccc2)C(=O)O)CC1` (some centres undefined), the entry is “inactive”.
As to `C/C=C(\C)C(=O)O[C@@H]1CC2[C@@H](CC=C3C[C@@H](O[C@H]4C[C@H](OC)[C@H](O[C@H]5C[C@H](OC)[C@H](O[C@@H]6O[C@H](C)[C@@H](O[C@H]7C[C@H](OC)[C@H](O[C@@H]8O[C@H](CO)[C@@H](O)[C@H](O)[C@H]8O)[C@@H](C)O7)[C@H](OC)[C@H]6O)[C@@H](C)O5)[C@@H](C)O4)CC[C@@]32C)[C@@]2(O)CC[C@H](C(C)=O)[C@@]12C` (some centres undefined), the viability, % of control was 61.7% [at 9.25 µM] (inactive).
With `CCC(C)/C=C(C)/C=C/C1=CC2=C(Cl)C(=O)C(C)(OC(C)=O)C(=O)C2=CN1C(CCCN=C(N)N)C(=O)O` (centres undefined), the Potency result was “inactive”.
As for `C[C@@H]1O[C@@H](O[C@H]2[C@H](OC(=O)[C@]34CCC(C)(C)C[C@H]3C3=CCC5[C@@]6(C)C[C@H](O)[C@H](O[C@@H]7O[C@H](CO[C@@H]8OC[C@H](O)[C@H](O)[C@H]8O)[C@@H](O)[C@H](O)[C@H]7O)C(C)(C)C6CC[C@@]5(C)[C@]3(C)C[C@H]4O)OC[C@@H](O)[C@@H]2O)[C@H](O)[C@H](O[C@@H]2OC[C@](O)(CO)[C@H]2O)[C@H]1O[C@@H]1OC[C@H](O)[C@H](O[C@@H]2OC[C@@H](O)[C@H](O)[C@H]2O)[C@H]1O` (some centres undefined), the viability, % of control is 85% [at 9.25 µM] (inactive).
With `C=C1CC[C@@H](O)[C@]2(C)C[C@H]3OC(=O)C(=C)[C@H]3CC12` (some centres undefined), the Potency was 6.51 µM (active).
The same measure, in the same setting: then `COc1cc2c(NC3CCN(C(C)C)CC3)nc(N3CCC(F)(F)CC3)nc2cc1OCCCN1CCCC1`, with 2.91 µM (active).
On the same count and under the same terms, as for `COc1ccc(CCO[C@@H]2O[C@H](CO[C@@H]3OC[C@H](O)[C@H](O)[C@H]3O)[C@@H](O)[C@H](O)[C@H]2O)cc1`, the entry is “inactive”; as for `COC(=O)C(C)C1CCC2(C)C(=O)C=CC(C)(O)C2C1O` (centres undefined), “inactive”.
Still for that read-out and setting: then `O=C(O)CC1(O)C(=O)Nc2ccccc21` (centres undefined), with “inactive”.
Turning to `CC1=C2CC(=O)C(C)CC/C=C(\C)CC2OC1=O` (centres undefined), the Potency result is “inactive”.
On the same count and under the same terms, as for `C=CC1C(O[C@@H]2O[C@H](CO)[C@@H](O)[C@H](O)[C@H]2O)OC=C(C(=O)OC)C1Cc1nccc2c1[nH]c1ccccc12` (some centres undefined), the figure is 3.99 µM (active).
On the same count and under the same terms, as for `Nc1ncnc2c1nc(Cl)n2C1OC2COP(=O)(O)OC2C1O` (centres undefined), the figure is 0.461 µM (active).
On the same count and under the same terms, as for `C[C@H](O)[C@H](O)/C=C/c1cccc(O)c1CO`, the figure is 0.0092 µM (active).
